Compound activity as filed in PubChem BioAssay.
HCMV antiviral: inhibitors of human cytomegalovirus | HFF cells, HCMV-luciferase reporter, 72 h; stronger effect = lower value | activity change, negative = inhibition, % at 57.5 µM | 4.5% of 410,000 active; in the data active means activity change below about -60%; inconclusive means no clear call, values can overlap the other calls; inactive means above about -39%; further: on the % scale 0 is the no-effect control and ±100 the full control effect
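Luciferase read-out from HCMV-luciferase-infected HFFs (MOI 1 PFU/cell) 72 h post infection at 37C; compounds added after 16 h cell attachment; activity normalized between buffer-only basal and Salinomycin (10uM) inhibitor controls.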
Pf growth 48h: inhibits P. falciparum growth in the first generation, 48 h | AID 504832 | Potency, µM (titrated, usually from 28.7 µM), for inactives: top-dose activity change, negative = inhibition, actives largely listed as inhibitors | 5.9% of 310,000 active | P. falciparum luciferase growth in erythrocytes, 48 h; further: potency means the concentration at half of the fitted maximal effect; on the % scale 0 is the no-effect control and ±100 the full control effect
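Here the parasites carry a stable luciferase gene and grow inside erythrocytes in Albumax-based RPMI medium with compound for one erythrocytic cycle. Activity is scored as loss of luminescent signal.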
Shiga inhibitor: inhibitors of Shiga toxin in Vero cells | Vero cells, Shiga toxin protein synthesis inhibition reporter | inhibition, % at 38.7 µM | 9.2% of 290,000 active; in the data active means inhibition mostly above about 28%, no sharp cut-off; inactive means mostly below about 43%; further: 0% is about no effect
Pf growth 96h: P. falciparum growth inhibition at 96 hour, primary screen for plastid delayed-death inhibitors. AID 504834. Potency, µM (series often up to 28.7 µM), for inactives: at the highest dose activity change, negative = inhibition, hits mostly inhibitors. P. falciparum luciferase reporter growth, 96 h. 6.9% of 320,000 active; further: potency means the concentration at half of the fitted maximal effect; on the % scale 0 is the no-effect control and ±100 the full control effect
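Infected RBCs, 2% Hct / 0.05% parasitemia final; luciferase-reporter P. falciparum; cpd 96 h, 37 C, 5% CO2; luciferase detection reagent; luminescence.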
CHX counter: counter-screen hit for Shiga toxin inhibitors, cycloheximide; cell reporter, cycloheximide protein synthesis inhibition counterscreen; max response, %; 12% of 300,000 active; AID 2314; in the data active means max response mostly above about 13%, no sharp cut-off; inactive means mostly below about 14%; further: read at 38.3 µM for the half of the compounds with a filed dose; 0% is about no effect
HCV inh: HCV inhibition; Huh7.5.1 HCVcc-Cre infection, luciferase reporter, 44 h; Potency, µM (titrated, usually from 41.8 µM), inactives show top-dose activity change, negative = inhibition, most hits filed as inhibitors; 3.4% of 340,000 active; further: potency means the concentration at half of the fitted maximal effect; on the % scale 0 is the no-effect control and ±100 the full control effect
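A cell-based infection assay in which seeded cells (1,000 per well) receive test compound after 4 h, are inoculated with HCVcc-Cre at approximately 0.5 moi, and are incubated 44 h before luminescence detection.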
Starred values were filed as active, the others as inactive; i = inactive; ? = inconclusive; . = no result shown; [ ] = remark or other dose. Only some compounds are listed: those with a hit (about 21% of all), similar ones and a draw of the others. Unless noted, the call rests on the fitted dose curve; in most records, active means well fitted inhibition curve with a large enough effect; inconclusive means small, poorly fitted or top-dose-only effect, or another doubt; inactive means no such curve, though single readings can be large or run the other way.

SMILES | HCMV antiviral | Pf growth 48h | Shiga inhibitor | Pf growth 96h | CHX counter | HCV inh
O=C(CN1CCOCC1)Nc1nc(-c2ccc(Cl)cc2)cs1 | -26 | . | 17 | 8% | 17 | 22µM*
CCCC1CCC(C(=O)n2nc(N)c3cc4ccc(OC)cc4nc32)CC1 (centres undefined) | -21 | -19% | -12 | ? | -4 | -7%[8.37 µM]
CCOC(=O)c1sc(NC(=O)c2cc(CC)on2)c(C(=O)OCC)c1C | -3 | . | . | . | . | .
COc1ccc(C(=O)O/N=C(\N)c2ccccn2)cc1 | ? | -91% | -29 | -20% | -11 | 4%
Cc1ccc(Sc2cc(C(=O)NCCN(C)C)c3ccccc3n2)cc1 | -38 | ? | -11 | 27% | -4 | -24%
CCCCCC(=O)Nc1nc(C)c(-c2csc(Nc3cc(OC)ccc3OC)n2)s1 | -37 | 6.6µM* | -3 | 12µM* | -1 | ?
COc1ccc(C(=O)CC(=O)C(=O)Nc2cccc(C(C)=O)c2)cc1 | 16 | 0%[0.00184 µM] | 24 | 7% | 17* | -8%
COc1ccc(/C=N/Nc2nncn2N)cc1Br | 77 | ? | . | ? | 22* | 0%
O=[N+]([O-])c1ccc(C[n+]2cc(-c3ccccc3)n3c2CCCCC3)cc1 | -11 | 5.2µM* | 0 | -84% | -3 | 6%
CSc1nnc(-c2ccccc2)c(-c2ccccc2)n1 | ? | 12µM* | -5 | ? | 1 | -29%
Cc1ccc(Sc2c(O)c3ccccc3n(C)c2=O)cc1 | 1 | -7% | -6 | -33% | -3 | -16%
CCNC(=S)N1CCN(C(c2ccccc2)c2ccccc2)CC1 | -28 | 13µM* | 9 | 8.3µM* | 3 | -14%
COc1ccccc1CNC(=O)CN1C(=O)c2cccc(N)c2C1=O | 68 | 120% | 68* | 123% | 39* | 2%
CC1CCN(CCCC(=O)c2ccc(F)cc2)CC1 | . | -18% | -2 | ? | -1 | .
Cc1cccc(NC(=S)NNC(=O)c2ccc(O)cc2O)c1C | -98* | ? | 35* | 35% | 20* | 17%
Cn1c(=O)c2sccc2n2c(CCCC(=O)Nc3ccc(Oc4ccccc4)cc3)nnc12 | -65* | . | . | . | . | .
COc1ccc2nc(N/C(N)=N/C(=S)Nc3ccccc3)nc(C)c2c1 | -31 | ? | 69* | 3% | 24* | 11µM*
CCc1ccc2c(c1)c(=O)c(S(=O)(=O)c1ccc(Cl)cc1)cn2CC | -8 | . | . | . | . | .
CC(C)Cc1ccc(C2=CSC3=NCCN23)cc1 | 22 | . | . | . | . | 11µM*
CC1C(=O)Nc2ccc(S(=O)(=O)N3CCCCC3)cc2NC1=O (centres undefined) | 27 | . | . | . | . | .
COC(=O)c1ccc(N2CCN(c3ccccc3)CC2)c(N)c1 | 32 | 35% | 36 | 63% | 16* | -13%
COc1cc(NC(=O)COC(=O)CNC(=O)c2ccc(C)cc2)c(C)cc1[N+](=O)[O-] | -20 | 18% | -16 | 313% | 2 | ?
COc1ccc(N(C(C)C(=O)N2CCC(Cc3ccccc3)CC2)S(C)(=O)=O)cc1 (centres undefined) | -74* | ? | 20 | 6% | 9 | 8.9µM*
Cc1ccc(NC(=S)/C(=C(\[O-])c2ccc(Cl)s2)[n+]2cccc(CO)c2)cc1C | 11 | 25% | 68* | ? | 40* | ?
COc1ccc(C(=O)OCC(=O)NC2CC2)cc1 | -4 | . | . | . | . | .
SMILES | HCMV antiviral | Pf growth 48h | Shiga inhibitor | Pf growth 96h | CHX counter | HCV inh
Cc1ccc2onc(CC(=O)N3CCN(c4cc(Cl)ccc4C)CC3)c2c1 | -8 | . | . | . | . | .
CC(=NCCCn1ccnc1)C1=C(O)c2ccccc2C1=O | -19 | -11% | 22 | -7% | 8 | 19%
C=CCOc1ccc(C(c2c(C)n(C)n(-c3ccccc3)c2=O)c2c(C)n(C)n(-c3ccccc3)c2=O)cc1 | -17 | 12%[0.00184 µM] | 32 | 27% | 2 | -9%
CCCCn1cc(S(=O)(=O)c2ccccc2)c(=O)c2cc(F)c(N3CCN(CCC)CC3)cc21 | -11 | . | . | . | . | .
O=C(O)CCc1ccc(-c2cccs2)n1NC(=O)c1ccc(Cl)cc1 | 42 | 10% | 40 | 17% | 11 | 15%
COc1cccc(Nc2ccc(Nc3cccc(OC)c3)nn2)c1 | -22 | -12% | -4 | -26% | -3 | ?
O=C(COC(=O)c1ccc(F)cc1F)Nc1cccc(S(=O)(=O)N2CCOCC2)c1 | 12 | 74% | . | 37% | . | 2%
COC(=O)c1ccc2nc(C3CCCCC3)c(Cc3ccc(OC)cc3C)n2c1 | 28 | . | . | . | . | .
COc1ccc(/C=N/NC(=O)CN(C2=NS(=O)(=O)c3ccccc32)c2ccccc2)cc1 | -1 | 3% | -10 | 18% | -1 | ?
Cc1ccc(C)c(Nc2nnc(-n3nc(C)cc3C)c3ccccc23)c1 | -1 | . | . | . | . | .
CCOc1ccc(-c2cnc3n2CCC3)cc1 | -36 | . | -6 | 15µM* | 1 | ?
CC(C(=O)NC(C)(C)C)N(Cc1cccs1)C(=O)CCN1CCc2ccccc21 (centres undefined) | 3 | ? | -11 | -25% | -5 | -5%
COc1ccc(Cl)c(N2CCN(CCCNC(=O)Nc3ccc(C)cc3)CC2)c1 | -9 | 13µM* | -3 | . | -2 | ?
Cc1cc(C)n2nc(N)c(N=Nc3ccccc3)c2n1 | 6 | -1% | 58 | -21% | 25 | -6%
CCOC(=O)CC1COCCN1Cc1cn[nH]c1-c1cc(OC)c(OC)c(OC)c1 (centres undefined) | 83 | -3% | 13 | -21% | -3 | -1%
Cc1cc(NC(=O)c2ccccc2)n(-c2ccccc2)n1 | -3 | -6% | -2 | 1.9µM* | 1 | -12%
COC(=O)C1=C(C)N(Cc2ccccc2)C(=NCCc2c[nH]c3ccccc23)N[C@H]1c1cccc(F)c1 | -8 | . | . | . | . | ?
CC1=C(C)C[C@@]23CCCN2C(=O)CCC[C@H]3C1 | . | . | i | . | 7 | .
COc1ccc(-c2c3c(=O)n(C)c(=O)n(C)c3c3c(-c4cccc(C)c4)nc4ccccc4n23)cc1 | 28 | . | . | . | . | .
COC(=O)C1=C(C)N(Cc2ccccc2)C(=NCCc2c[nH]c3ccccc23)N[C@H]1c1ccccc1 | . | ? | -2 | 8.3µM* | -3 | ?
Cc1ccc2c(c1)COc1c3ccc(C(=O)N[C@@H](C)CO)cc3nn1-2 | 176 | 218% | 53* | 21% | 42* | ?
N[C@@H]1CCN(O)C1=O | . | . | 1 | . | -9 | .
CCN(CC)c1ccc(C(=O)c2ccccc2C(=O)O)c(O)c1 | 145 | 1% | 28* | 18% | 22* | 5%
